Records with an inconclusive call do not appear. Active and inactive are the calls of the source. Calls follow the shape of the dose curve; as a rule, active = well fitted cell-killing curve with a large enough effect; inconclusive = small, poorly fitted or top-dose-only effect, or effect the other way; inactive = flat fitted curve, though single readings scatter.
Experiments:
Assay in all cases: Primary qHTS to identify gynecologic anti-cancer compounds using libraries of approved drugs and bioactive compounds (AID 1345084); also: nearly all actives have a fitted effect of over 55% in size
Details in all cases: Gynecologic cancer cell panel viability, ATPlite luminescence, 48 h; series mostly up to 57.5 µM
[1] = tested on: OV90
Method in brief: (§1)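 48 h compound exposure at 37 C, 5% CO2; five-point qHTS. ATPlite luminescence readout of cell ATP.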

[2] = tested on: PA-1
Method in brief: as §1

[3] = tested on: SKOV3
Method in brief: as §1

[4] = tested on: Tov-21-G
Method in brief: as §1

[5] = tested on: Tov112D
Method in brief: as §1
% is scaled to controls: 0 for no effect and ±100 for the full control effect.

O=C(O)CC/C=C\C[C@H]1CO[C@@H](c2ccccc2Cl)O[C@H]1c1ccccc1O
inactive: Potency [1] | Potency [2] | Potency [3] | Potency [4] | Potency [5]

C[C@@H](NC(=O)c1cc(C(=O)N[C@@H](Cc2ccccc2)[C@H](O)CNC2CC2)cc(N(C)S(C)(=O)=O)c1)c1ccccc1
inactive: Potency [1] | Potency [2] | Potency [3] | Potency [4] | Potency [5]

CC(C)(O)c1ccc2c(c1)C(=O)C[C@H]1[C@](C)(C(=O)O)CCC[C@]21C
inactive: Potency [1] | Potency [2] | Potency [3] | Potency [4] | Potency [5]

COc1cccc(C)c1C(=O)O[C@@H]1C[C@H](O[C@H]2[C@H](O)C[C@H](O[C@@H]3CCC[C@H]4[C@H]3C=C[C@@H]3CCCC/C=C/[C@H]5C=C(C(=O)O)[C@@H](C)C[C@@]56OC(=O)C(=C6O)OC(=O)[C@@]34C)O[C@@H]2C)O[C@H](C)[C@H]1O
inactive: activity change, negative = cytotoxicity [1] 2.5% [at 11.6 µM] | activity change, negative = cytotoxicity [2] 9.36% [at 11.6 µM] | activity change, negative = cytotoxicity [3] 18.8% [at 11.6 µM] | activity change, negative = cytotoxicity [4] 11.1% [at 11.6 µM] | activity change, negative = cytotoxicity [5] -1.83% [at 11.6 µM]

CC(=O)c1ccc(O[C@@H]2OC[C@@H](O)[C@H](O)[C@H]2O[C@]2(CO)O[C@H](CO)[C@@H](O)[C@@H]2O)c(O)c1
inactive: Potency [1] | Potency [2] | Potency [3] | Potency [4] | Potency [5]

Cc1c(NC(=O)N2CCOCC2)ccc2c1c1ccccc1n2C(C)C
inactive: Potency [1] | Potency [2] | Potency [3] | Potency [4] | Potency [5]

CC1(O)CC(O)C2C(C(=O)O)=COC(OC3OC(CO)C(O)C(O)C3OC(=O)/C=C/c3ccc(O)cc3)C21 (stereo not given)
inactive: Potency [1] | Potency [2] | Potency [3] | Potency [4] | Potency [5]

N#Cc1cc(-c2n[nH]c(-c3ccncc3)n2)ccn1
inactive: Potency [1] | Potency [2] | Potency [3] | Potency [4] | Potency [5]

CSC(=O)OCC1=C[C@@H]2OC(=O)C3=CO[C@@H](O[C@@H]4O[C@H](CO)[C@@H](O)[C@H](O)[C@H]4O)[C@H]1[C@@H]32
inactive: Potency [1] | Potency [2] | Potency [3] | Potency [4] | Potency [5]

C/C=C(\C)C(=O)OCC1OC(OC2OC(CO)C(O)C(O)C2O)C(O)C(O)C1O (stereo not given)
inactive: Potency [1] | Potency [2] | Potency [3] | Potency [4] | Potency [5]

C=C(C(=O)O)C1CC(OC(=O)CC(C)CC)C2(C)CCCC(=C)C2C1 (stereo not given)
inactive: Potency [1] | Potency [2] | Potency [3] | Potency [4] | Potency [5]

CCC(C)C(=O)O[C@H]1[C@@H](O[C@H]2O[C@H](CO)[C@@H](O)[C@H](O)[C@H]2O)O[C@H](CO)[C@@H](O)[C@@H]1O (stereo not given in full)
inactive: Potency [1] | Potency [2] | Potency [3] | Potency [4] | Potency [5]

CC(C)(CC(=O)N1CCCC1)NCC(=O)N1C[C@@H](F)C[C@H]1C#N
inactive: Potency [1] | Potency [2] | Potency [3] | Potency [4] | Potency [5]

O=C(OC[C@H]1O[C@@H](Oc2ccccc2CO)[C@H](O)[C@@H](O)[C@@H]1O)c1ccccc1
inactive: Potency [1] | Potency [2] | Potency [3] | Potency [4] | Potency [5]

C=C(C)C1Cc2c(ccc3c2OCC(c2ccc(O)cc2O)C3)O1 (stereo not given)
inactive: Potency [1] | Potency [2] | Potency [3] | Potency [4] | Potency [5]

Cc1[nH]c2ccccc2c1CC(=O)N[C@@H](Cc1ccccc1)C(=O)N(C)c1ccccc1
inactive: Potency [1] | Potency [2] | Potency [3] | Potency [4] | Potency [5]

COC(O)(CC(C)C)C1Oc2cc(C)[nH]c(=O)c2O1 (stereo not given)
inactive: Potency [1] | Potency [2] | Potency [3] | Potency [4] | Potency [5]

CC1CC2OCC3(O)CCC(O)C(C14CC(c1ccoc1)OC4=O)C23CO (stereo not given)
inactive: Potency [1] | Potency [2] | Potency [3] | Potency [4] | Potency [5]

C/C(=C\CCC1(C)C2CC3C(C2)C31C)C(=O)O (stereo not given)
inactive: Potency [1] | Potency [2] | Potency [3] | Potency [4] | Potency [5]

Cc1ccccc1-c1cc(N2CCN(C)CC2)ncc1N(C)C(=O)C(C)(C)c1cc(C(F)(F)F)cc(C(F)(F)F)c1
inactive: Potency [1] | Potency [2] | Potency [3] | Potency [4] | Potency [5]

COc1cc(O)cc(O[C@@H]2O[C@H](CO)[C@@H](O[C@@H]3OC[C@](O)(CO)[C@H]3O)[C@H](O)[C@H]2O)c1OC
inactive: Potency [1] | Potency [2] | Potency [3] | Potency [4] | Potency [5]

C[C@@H]1O[C@@H](O[C@@H]2[C@@H](O)[C@H](O[C@@H]3[C@@H](O)[C@@H](O)[C@H](O[C@H]4[C@H](OC(=O)[C@]56CCC(C)(C)C[C@H]5C5=CCC7[C@@]8(C)C[C@H](O)[C@H](O[C@@H]9O[C@H](C(=O)O)[C@@H](O)[C@H](O)[C@H]9O)[C@@](C)(CO)C8[C@H](O)C[C@@]7(C)[C@]5(C)C[C@H]6O)O[C@@H](CO)[C@@H]4O)O[C@H]3C)OC[C@H]2O)[C@H](O)[C@H](O)[C@H]1O (stereo not given in full)
inactive: activity change, negative = cytotoxicity [1] 0.206% [at 6.55 µM] | activity change, negative = cytotoxicity [2] 24% [at 6.55 µM] | activity change, negative = cytotoxicity [3] -4.92% [at 6.55 µM] | activity change, negative = cytotoxicity [4] 2.22% [at 6.55 µM] | activity change, negative = cytotoxicity [5] 5.57% [at 6.55 µM]

Source: PubChem BioAssay (NCATS)
